# Assay results published in PubChem BioAssay (NCATS).
# Values without a mark were called inactive. Inconclusive results are not listed. Calls of active or inactive are those of the source. Unless noted, calls follow the shape of the dose curve; as a rule, active = well fitted activation curve with a large enough effect in the main read-out, with a control signal flat (not every such curve was filed as active); inconclusive = small, poorly fitted or top-dose-only effect, or effect the other way, or a change in a side signal; inactive = flat fitted curve, though single readings scatter.
# Biological target: 3',5'-cyclic-AMP phosphodiesterase 4B (Homo sapiens) (UniProt Q07343)
# Sequence (Q07343 whole entry, looked up): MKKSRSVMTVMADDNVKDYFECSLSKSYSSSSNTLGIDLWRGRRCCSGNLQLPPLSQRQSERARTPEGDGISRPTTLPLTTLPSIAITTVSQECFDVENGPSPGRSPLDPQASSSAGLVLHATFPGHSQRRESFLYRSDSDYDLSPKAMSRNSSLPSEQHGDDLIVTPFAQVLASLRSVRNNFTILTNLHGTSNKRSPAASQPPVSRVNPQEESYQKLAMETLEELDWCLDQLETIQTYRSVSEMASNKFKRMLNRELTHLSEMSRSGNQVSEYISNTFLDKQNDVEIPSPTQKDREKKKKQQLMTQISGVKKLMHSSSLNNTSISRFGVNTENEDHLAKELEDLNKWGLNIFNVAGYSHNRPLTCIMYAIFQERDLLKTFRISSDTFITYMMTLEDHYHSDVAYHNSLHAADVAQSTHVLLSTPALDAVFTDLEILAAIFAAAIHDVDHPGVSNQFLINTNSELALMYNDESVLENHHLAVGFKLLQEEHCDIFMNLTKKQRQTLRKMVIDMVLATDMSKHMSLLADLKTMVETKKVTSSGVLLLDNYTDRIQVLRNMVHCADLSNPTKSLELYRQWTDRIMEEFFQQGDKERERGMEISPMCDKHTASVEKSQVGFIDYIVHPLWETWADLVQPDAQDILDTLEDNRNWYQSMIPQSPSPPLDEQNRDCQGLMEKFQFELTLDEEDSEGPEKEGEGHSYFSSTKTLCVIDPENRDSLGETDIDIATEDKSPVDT
# Assay: qHTS Assay for Inhibitors of PDE-IV (AID 607); also: potency is read from the fitted curve at half-maximal effect; as to activation (PDE inhibition): % of control where 0% means no effect
# Details: HEK293 ACTOne CNG channel cells, membrane potential fluorescence; series mostly up to 22.9 µM; activation (PDE inhibition): at the top concentration
# Procedure, shortened: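 Live HEK293 cells with a modified cyclic nucleotide-gated (CNG) channel report intracellular cAMP via membrane-potential dye fluorescence (ex 535/em 590 nm). Endogenous PDE-IV was targeted. Compounds were tested at up to 22.9 uM final; RO 20-1724 100 uM served as control.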
Compound,activation (PDE inhibition) [%],Potency
N=C(N)c1ccccc1,-0.455,–
COc1ccc(-c2ccc(N)[n+](CCCC(=O)O)n2)cc1,–,inactive
O=C(O)C1=CCCN(CCON=C(c2ccccc2)c2ccccc2)C1,-25.3,–
CC(=O)C(C)=O,0.044,–
C[N+](C)(C)CC=O,-4.41,–
CC1CCN(CC[C@H]2CCCN2S(=O)(=O)c2cccc(O)c2)CC1,-29.9,–
CCCCCC[C@@H]([C@@H](C)O)n1cnc2c(N)ncnc21,7.89,–
N=C(N)c1ccc(OCCCCCOc2ccc(C(=N)N)cc2)cc1 (tested in a mixture with another compound),-9.31,–
CC(C)NC[C@H](O)COc1ccc(CC(N)=O)cc1,–,inactive
NC(N)=[N+]1CCc2ccccc2C1,-23.3,–
NCCCCN=C(N)N,10.5,–
NCCNS(=O)(=O)c1cccc2c(Cl)cccc12,12.4,–
O=c1[nH]c(=O)c2nc3ccccc3nc2[nH]1,1.14,–
N[C@@H](Cc1c[nH]c2ccccc12)C(=O)O,0.194,–
Nc1nc2[nH]c(=O)cnc2c(=O)[nH]1,-19.6,–
O=c1[nH]c2ccccc2c2ccccc12,4.32,–
CCCc1c(OCCCOc2ccc(OCC(=O)O)cc2)ccc(C(C)=O)c1O,3.05,–
O=C(O)/C(=C/c1c(C(=O)O)[nH]c2cc(Cl)cc(Cl)c12)c1ccccc1,21,–

Compound,activation (PDE inhibition) [%],Potency
O=c1cc(-c2ccccc2)[nH]c2nc(Cl)ccc12,11.3,–
C#CCn1c(=O)c2c(ncn2C)n(C)c1=O,-3.36,–
Nn1nnc2ccccc21,-0.285,–
O=C(O)Cc1ccc(O)c(O)c1,-1.37,–
Cc1cc2c(cc1Cl)N(C(=O)Nc1ccnc3ccccc13)CC2,12.4,–
COc1cc(CC(=O)O)ccc1O,-12.4,–
CC(N)=O,-15,–
CCN(c1nc(N)c(C(=O)N=C(N)N)nc1Cl)C(C)C,21.2,–
Cn1ccnc1,-2.58,–
CC(C)NC[C@H](O)COc1cccc2ccccc12,-8.3,–
CCC(=O)N1CCN(C(=O)c2ccccc2)CC1,10.2,–
CC[C@@H]1Cc2cc(O)ccc2C2=C1c1ccc(O)cc1C[C@H]2CC,0.453,–
NC(=O)c1ccccc1,-3.45,–
CCCn1c(=O)c(C)cn2nc(N)nc12,–,151 nM (active)
COc1ccc(C(=O)NCc2cccnc2)cc1C(=O)NCc1cccnc1,–,inactive
Cc1ccc2c(c1)C(N1CCN(C)CC1)=Nc1cccnc1N2,0.202,–
NC1(C(=O)O)CC1,3.69,–

# Biological target: Guanine nucleotide-binding protein G(i) subunit alpha-1 (Homo sapiens) (UniProt P63096)
# Sequence (P63096 whole entry, looked up): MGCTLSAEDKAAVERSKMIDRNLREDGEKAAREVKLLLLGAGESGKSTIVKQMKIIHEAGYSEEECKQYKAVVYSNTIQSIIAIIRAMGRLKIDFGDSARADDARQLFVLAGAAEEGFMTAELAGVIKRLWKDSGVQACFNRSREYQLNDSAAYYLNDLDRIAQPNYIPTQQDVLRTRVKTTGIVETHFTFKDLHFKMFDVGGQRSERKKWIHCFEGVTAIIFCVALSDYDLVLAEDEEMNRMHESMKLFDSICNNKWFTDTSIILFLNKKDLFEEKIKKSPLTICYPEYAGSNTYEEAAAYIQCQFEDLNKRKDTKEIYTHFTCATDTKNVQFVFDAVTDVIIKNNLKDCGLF
# Assay: qHTS Assay for Inhibitors of RGS12 GoLoco Motif Activity (Green Fluorophore) (AID 879; active = well fitted curve in the direction sought with a large enough effect;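 also: 0% = labeled peptide with Gαi1 and full inhibition = labeled peptide alone without protein; negative values mean loss of peptide binding seen as reduced polarization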)
# Details: Galphai1/FITC-RGS12 GoLoco peptide, fluorescence polarization; series mostly up to 57.1 µM; activity, negative = inhibition: at the top concentration
# Procedure, shortened: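 A drop in FITC polarization marked displacement of the FITC-tagged RGS12 GoLoco peptide (10 nM) from Gαi1 (50 nM). Compounds were incubated 10 min at room temperature in Tris pH 7.5 buffer containing 150 mM NaCl, 0.1 mM GDP and 0.05% NP40; unlabeled peptide titration served as control.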
Compound,"activity, negative = inhibition [%]",Potency
N=C(N)c1ccccc1,-3.43,–
COc1ccc(-c2ccc(N)[n+](CCCC(=O)O)n2)cc1,4.64,–
O=C(O)C1=CCCN(CCON=C(c2ccccc2)c2ccccc2)C1,-7.3,–
CC(=O)C(C)=O,-10.9,–
C[N+](C)(C)CC=O,4.53,–
CC(C)NC[C@H](O)COc1ccc(CC(N)=O)cc1,–,inactive
NC(N)=[N+]1CCc2ccccc2C1,-24.2,–
NCCCCN=C(N)N,-4.79,–
Nc1nc2[nH]c(=O)cnc2c(=O)[nH]1,8.72,–
CCCc1c(OCCCOc2ccc(OCC(=O)O)cc2)ccc(C(C)=O)c1O,-8.48,–
O=c1cc(-c2ccccc2)[nH]c2nc(Cl)ccc12,-17.6,–
C#CCn1c(=O)c2c(ncn2C)n(C)c1=O,-15.3,–
Nn1nnc2ccccc21,-17.3,–
COc1cc(CC(=O)O)ccc1O,2.49,–
CC(N)=O,0.761,–
CCC(=O)N1CCN(C(=O)c2ccccc2)CC1,-2.62,–
CC[C@@H]1Cc2cc(O)ccc2C2=C1c1ccc(O)cc1C[C@H]2CC,-5.73,–
NC(=O)c1ccccc1,3.04,–
NC1(C(=O)O)CC1,6.55,–
